Measured values reported in the supplement of paper PMC11732987, “Enantioselective OTUD7B fragment discovery through chemoproteomics screening and high-throughput optimisation” (Communications Chemistry, 2025).

Legend:
Experiment in all cases: log2 ratio of Biotin-Ahx-Ub-VS probe labelling (fragment/DMSO); higher = less target engagement (more negative = stronger competition), active = hit call of the paper (q ≤ 0.05, log2 ratio ≤ -1)
Details in all cases: compound concentration: 200 uM; treatment time: 3 h
USP34 = USP34 (UniProt Q70CQ2)
Outline: (§1)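 HEK293T lysate in Tris/CHAPS/IGEPAL buffer with protease inhibitors (495 µg per sample) was given fragment at 200 µM or vehicle for 3 h, in triplicate. It then received Biotin-Ahx-Ub-VS at 0.5 µM final for 1 h. Labelled DUBs were NeutrAvidin-enriched, digested with LysC and trypsin, and run by diaPASEF LC-MS/MS. Values are average log2 fragment/vehicle ratios by unpaired t-test on global-median-normalised Spectronaut quantities of proteins with ≥2 unique peptides.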

USP36 = biological target: T1, USP36 (UniProt Q9P275)
T1 sequence (whole entry): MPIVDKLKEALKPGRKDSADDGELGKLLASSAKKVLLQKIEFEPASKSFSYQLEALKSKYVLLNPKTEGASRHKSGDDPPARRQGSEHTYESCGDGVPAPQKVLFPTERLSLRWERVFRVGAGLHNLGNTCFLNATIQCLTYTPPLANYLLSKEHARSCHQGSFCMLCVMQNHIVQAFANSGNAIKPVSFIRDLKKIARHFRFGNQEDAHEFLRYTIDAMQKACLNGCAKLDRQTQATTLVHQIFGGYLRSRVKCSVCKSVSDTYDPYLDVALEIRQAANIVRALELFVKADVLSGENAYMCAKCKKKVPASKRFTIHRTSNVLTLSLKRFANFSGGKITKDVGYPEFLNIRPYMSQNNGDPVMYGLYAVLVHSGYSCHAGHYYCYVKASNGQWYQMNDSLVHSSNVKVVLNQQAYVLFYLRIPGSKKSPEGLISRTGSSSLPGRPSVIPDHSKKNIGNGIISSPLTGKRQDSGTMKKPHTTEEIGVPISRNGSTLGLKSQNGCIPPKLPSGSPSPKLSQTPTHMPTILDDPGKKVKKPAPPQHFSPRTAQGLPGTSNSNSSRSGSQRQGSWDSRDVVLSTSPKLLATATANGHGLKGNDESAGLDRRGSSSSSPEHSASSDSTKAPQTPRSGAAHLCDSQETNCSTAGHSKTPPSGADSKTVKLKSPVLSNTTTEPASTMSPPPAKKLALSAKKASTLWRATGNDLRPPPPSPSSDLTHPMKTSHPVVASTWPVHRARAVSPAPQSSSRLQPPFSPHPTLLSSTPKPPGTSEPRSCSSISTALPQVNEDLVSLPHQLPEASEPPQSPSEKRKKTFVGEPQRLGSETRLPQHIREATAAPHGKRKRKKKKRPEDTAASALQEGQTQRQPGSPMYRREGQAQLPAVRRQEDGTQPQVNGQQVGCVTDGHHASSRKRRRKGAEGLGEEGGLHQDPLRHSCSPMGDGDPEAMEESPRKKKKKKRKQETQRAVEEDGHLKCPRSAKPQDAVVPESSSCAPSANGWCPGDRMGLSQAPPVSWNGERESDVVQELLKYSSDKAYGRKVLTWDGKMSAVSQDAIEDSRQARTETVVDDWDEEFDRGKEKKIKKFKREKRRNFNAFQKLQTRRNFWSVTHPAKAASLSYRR
Outline: as §1

USP38 = biological target: T2, USP38 (UniProt Q8NB14)
T2 sequence (whole entry): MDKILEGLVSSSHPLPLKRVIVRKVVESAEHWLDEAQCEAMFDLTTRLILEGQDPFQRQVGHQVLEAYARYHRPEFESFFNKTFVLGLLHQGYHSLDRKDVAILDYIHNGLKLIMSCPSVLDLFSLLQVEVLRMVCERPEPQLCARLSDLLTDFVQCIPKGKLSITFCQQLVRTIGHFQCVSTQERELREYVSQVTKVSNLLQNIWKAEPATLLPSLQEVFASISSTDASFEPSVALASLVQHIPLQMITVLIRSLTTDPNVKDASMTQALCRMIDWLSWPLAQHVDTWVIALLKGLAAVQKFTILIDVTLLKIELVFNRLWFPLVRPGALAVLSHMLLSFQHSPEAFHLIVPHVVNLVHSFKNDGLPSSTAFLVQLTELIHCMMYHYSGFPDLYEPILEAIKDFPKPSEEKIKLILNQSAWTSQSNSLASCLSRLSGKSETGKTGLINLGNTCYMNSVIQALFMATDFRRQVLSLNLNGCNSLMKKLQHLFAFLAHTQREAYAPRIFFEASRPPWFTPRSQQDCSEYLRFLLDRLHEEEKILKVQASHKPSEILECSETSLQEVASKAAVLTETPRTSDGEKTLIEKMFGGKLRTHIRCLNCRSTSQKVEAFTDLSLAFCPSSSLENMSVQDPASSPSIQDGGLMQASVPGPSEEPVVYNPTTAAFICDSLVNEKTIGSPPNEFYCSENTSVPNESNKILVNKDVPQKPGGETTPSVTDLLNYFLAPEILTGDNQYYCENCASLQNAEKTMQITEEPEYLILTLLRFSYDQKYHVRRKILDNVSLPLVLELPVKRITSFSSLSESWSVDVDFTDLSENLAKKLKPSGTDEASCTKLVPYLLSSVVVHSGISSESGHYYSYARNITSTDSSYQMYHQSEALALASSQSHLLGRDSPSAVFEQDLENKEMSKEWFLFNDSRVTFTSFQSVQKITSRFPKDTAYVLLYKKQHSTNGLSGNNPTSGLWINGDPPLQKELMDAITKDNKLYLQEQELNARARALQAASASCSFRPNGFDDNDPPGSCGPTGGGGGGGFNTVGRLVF
Outline: as §1

USP39 = biological target: T3, USP39 (UniProt Q53GS9)
T3 sequence (whole entry): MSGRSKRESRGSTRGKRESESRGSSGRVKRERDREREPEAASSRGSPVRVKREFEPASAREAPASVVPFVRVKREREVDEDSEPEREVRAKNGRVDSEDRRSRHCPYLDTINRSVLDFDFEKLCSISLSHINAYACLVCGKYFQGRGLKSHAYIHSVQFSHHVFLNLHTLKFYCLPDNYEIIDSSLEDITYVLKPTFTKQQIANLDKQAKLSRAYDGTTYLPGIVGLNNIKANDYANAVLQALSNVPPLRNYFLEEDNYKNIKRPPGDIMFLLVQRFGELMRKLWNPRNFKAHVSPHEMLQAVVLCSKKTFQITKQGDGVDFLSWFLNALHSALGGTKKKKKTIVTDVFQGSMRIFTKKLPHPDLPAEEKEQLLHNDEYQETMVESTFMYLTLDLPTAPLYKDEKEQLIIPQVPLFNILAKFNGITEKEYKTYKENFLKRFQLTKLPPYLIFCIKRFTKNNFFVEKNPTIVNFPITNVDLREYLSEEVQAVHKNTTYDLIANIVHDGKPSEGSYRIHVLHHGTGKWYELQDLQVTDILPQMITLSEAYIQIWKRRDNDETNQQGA
Outline: as §1

USP4 = biological target: T4, USP4 (UniProt Q13107)
T4 sequence (whole entry): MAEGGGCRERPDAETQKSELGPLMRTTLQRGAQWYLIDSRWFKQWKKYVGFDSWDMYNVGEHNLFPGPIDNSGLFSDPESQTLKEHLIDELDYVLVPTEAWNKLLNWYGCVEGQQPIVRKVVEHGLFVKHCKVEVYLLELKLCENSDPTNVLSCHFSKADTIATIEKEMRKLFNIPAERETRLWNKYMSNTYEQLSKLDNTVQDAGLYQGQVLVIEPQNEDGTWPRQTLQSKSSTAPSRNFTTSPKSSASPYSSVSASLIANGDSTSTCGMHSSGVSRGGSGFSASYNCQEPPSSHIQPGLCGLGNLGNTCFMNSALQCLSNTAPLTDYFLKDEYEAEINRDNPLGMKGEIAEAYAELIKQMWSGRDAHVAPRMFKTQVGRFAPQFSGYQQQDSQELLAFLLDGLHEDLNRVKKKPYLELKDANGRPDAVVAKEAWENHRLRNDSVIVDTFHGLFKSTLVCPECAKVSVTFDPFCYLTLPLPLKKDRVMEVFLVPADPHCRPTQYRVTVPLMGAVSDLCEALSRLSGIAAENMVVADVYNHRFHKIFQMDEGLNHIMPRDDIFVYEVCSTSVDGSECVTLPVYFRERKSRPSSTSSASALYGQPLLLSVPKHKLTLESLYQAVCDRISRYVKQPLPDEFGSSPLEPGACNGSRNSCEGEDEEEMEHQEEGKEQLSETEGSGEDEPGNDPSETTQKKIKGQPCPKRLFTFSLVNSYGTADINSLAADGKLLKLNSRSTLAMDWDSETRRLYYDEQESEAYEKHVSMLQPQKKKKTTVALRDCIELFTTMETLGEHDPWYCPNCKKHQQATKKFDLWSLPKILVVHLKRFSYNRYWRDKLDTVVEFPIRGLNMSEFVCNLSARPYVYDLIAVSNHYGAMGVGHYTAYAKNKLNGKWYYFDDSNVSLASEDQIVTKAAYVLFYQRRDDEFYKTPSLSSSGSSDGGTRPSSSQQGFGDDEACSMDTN
Outline: as §1

Measured: log2 ratio of Biotin-Ahx-Ub-VS probe labelling

USP34, sequence (Q70CQ2 whole entry, the tested form may be a part): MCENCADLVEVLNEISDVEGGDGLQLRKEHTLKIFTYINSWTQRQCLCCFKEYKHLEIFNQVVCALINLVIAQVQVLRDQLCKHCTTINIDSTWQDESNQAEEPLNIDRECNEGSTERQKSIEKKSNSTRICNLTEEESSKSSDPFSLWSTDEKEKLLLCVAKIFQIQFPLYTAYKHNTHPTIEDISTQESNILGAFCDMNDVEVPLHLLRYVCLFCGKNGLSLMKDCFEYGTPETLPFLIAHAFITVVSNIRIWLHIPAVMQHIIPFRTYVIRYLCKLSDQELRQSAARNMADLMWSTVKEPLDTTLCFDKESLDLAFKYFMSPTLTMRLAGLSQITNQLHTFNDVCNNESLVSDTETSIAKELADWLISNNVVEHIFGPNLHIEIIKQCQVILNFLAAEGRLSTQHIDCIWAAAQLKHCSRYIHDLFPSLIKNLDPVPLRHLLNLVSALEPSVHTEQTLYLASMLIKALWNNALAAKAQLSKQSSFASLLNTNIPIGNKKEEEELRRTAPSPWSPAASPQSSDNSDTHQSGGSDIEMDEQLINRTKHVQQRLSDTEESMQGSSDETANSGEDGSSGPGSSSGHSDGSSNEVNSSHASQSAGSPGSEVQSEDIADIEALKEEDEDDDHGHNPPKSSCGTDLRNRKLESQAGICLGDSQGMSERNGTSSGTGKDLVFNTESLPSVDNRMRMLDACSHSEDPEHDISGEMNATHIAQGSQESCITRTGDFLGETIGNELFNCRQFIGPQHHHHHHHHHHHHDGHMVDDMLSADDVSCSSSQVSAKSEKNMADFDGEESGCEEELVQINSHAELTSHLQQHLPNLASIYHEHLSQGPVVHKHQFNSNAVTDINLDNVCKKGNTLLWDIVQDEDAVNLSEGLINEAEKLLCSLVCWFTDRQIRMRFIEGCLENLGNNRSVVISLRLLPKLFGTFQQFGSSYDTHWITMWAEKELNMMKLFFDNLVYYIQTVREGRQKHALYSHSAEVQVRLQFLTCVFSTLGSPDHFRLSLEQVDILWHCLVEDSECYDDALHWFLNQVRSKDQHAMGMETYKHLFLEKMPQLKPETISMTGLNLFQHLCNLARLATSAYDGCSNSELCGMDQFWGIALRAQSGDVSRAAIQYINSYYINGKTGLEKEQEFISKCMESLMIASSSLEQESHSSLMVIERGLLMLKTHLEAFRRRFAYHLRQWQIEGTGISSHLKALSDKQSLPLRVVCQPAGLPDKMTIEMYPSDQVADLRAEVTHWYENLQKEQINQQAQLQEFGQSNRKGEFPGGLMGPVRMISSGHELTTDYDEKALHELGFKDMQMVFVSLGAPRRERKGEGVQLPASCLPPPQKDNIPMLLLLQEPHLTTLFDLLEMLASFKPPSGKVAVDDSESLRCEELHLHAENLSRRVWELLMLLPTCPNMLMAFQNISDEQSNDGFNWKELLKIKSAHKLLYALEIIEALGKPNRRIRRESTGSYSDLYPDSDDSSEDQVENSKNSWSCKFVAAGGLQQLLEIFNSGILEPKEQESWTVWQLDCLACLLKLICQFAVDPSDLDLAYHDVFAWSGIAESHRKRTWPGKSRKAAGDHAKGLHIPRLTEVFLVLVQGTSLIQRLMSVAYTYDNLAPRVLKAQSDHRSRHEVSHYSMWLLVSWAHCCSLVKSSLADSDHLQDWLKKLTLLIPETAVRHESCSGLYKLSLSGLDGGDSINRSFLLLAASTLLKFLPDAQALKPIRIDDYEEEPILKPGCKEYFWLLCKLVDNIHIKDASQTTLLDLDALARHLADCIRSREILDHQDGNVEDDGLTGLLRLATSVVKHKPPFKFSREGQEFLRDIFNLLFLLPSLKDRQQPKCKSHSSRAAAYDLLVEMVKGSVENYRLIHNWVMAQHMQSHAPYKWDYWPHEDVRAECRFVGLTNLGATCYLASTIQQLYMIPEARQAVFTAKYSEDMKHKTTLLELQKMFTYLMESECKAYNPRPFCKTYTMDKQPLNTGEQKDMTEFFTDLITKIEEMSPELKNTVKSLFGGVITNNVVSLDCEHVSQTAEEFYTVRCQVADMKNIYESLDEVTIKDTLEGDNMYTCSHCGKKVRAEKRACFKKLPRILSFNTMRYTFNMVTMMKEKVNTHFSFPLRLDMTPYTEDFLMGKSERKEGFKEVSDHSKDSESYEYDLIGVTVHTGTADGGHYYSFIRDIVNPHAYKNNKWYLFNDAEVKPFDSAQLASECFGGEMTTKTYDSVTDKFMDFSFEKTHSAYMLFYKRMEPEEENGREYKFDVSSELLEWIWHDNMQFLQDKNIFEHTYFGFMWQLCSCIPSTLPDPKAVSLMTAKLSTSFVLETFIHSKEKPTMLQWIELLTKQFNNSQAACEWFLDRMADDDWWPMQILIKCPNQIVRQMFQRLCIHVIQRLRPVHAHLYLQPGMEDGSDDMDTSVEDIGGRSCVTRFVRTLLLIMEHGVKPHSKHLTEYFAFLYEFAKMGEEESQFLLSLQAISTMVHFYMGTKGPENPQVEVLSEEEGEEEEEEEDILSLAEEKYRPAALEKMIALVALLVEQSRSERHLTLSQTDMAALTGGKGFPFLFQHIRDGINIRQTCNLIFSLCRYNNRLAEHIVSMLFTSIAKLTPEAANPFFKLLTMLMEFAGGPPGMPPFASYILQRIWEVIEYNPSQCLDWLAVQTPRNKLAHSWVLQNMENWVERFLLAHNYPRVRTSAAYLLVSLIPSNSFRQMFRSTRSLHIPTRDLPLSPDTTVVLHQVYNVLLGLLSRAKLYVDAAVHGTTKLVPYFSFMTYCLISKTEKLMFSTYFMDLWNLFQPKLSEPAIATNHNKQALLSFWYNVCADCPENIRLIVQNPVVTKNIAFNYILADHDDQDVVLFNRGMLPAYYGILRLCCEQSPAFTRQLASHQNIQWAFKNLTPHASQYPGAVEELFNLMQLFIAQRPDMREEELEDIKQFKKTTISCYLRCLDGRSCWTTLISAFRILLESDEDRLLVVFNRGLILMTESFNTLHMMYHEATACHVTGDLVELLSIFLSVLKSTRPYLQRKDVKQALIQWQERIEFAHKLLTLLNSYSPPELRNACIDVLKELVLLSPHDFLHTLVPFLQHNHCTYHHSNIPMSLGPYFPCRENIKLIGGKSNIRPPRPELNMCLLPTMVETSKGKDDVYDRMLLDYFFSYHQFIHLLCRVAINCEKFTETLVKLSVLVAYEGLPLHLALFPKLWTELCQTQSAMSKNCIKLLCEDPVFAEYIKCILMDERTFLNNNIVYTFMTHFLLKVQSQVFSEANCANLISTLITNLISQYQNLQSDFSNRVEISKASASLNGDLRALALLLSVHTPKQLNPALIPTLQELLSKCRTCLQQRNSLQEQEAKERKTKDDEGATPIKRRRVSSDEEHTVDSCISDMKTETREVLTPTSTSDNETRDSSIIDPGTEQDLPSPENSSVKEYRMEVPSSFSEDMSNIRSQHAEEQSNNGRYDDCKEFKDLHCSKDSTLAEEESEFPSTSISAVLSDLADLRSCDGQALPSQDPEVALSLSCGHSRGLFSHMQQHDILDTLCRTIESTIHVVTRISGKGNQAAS

O=C(CCl)Nc1ccccc1C(F)(F)F
inactive: USP34 -0.296 | USP36 0.187 | USP38 -0.0183 | USP39 0.198 | USP4 -0.1
